In PubChem BioAssay (Tox21):
Results filed as inconclusive are left out. The source made the active and inactive calls. Unless noted, the call rests on the fitted dose curve; in most records, active means well fitted curve in the direction sought with a large enough effect in the repeat runs; inconclusive means weak or mixed curves; inactive means no such curve, though single readings can be large; an effect the other way counts as inactive or inconclusive.

Tests used:
[1] = qHTS assay to identify small molecule antagonists of the thyroid receptor (TR) signaling pathway (AID 743065); further: nearly all actives have a fitted effect of over 55% in size; further: potency means the concentration at half of the fitted maximal effect
Summary of the method: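 Antagonism measured as loss of luciferase signal in GH3 cells stably carrying a TRE-luciferase reporter, co-treated with compound and T3 (1 nM final) for 23.5 h at 37 C. Viability was read in the same well by CellTiter-Fluor.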

[2] = tested on: thyroid hormone receptor (rat, GH3 cells); assay: qHTS assay to identify small molecule agonists of the thyroid receptor (TR) signaling pathway (AID 743066; calls by dose curve)
[3] = biological target: Estrogen receptor (Homo sapiens) (UniProt P03372); assay: qHTS assay to identify small molecule antagonists of the estrogen receptor alpha (ER-alpha) signaling pathway (AID 743069; active means well fitted curve in the direction sought with a large enough effect in the signal ratio in the repeat runs, not every such curve was filed as active; the % refers to the signal ratio)
Estrogen receptor (Homo sapiens), sequence (P03372 whole entry, looked up): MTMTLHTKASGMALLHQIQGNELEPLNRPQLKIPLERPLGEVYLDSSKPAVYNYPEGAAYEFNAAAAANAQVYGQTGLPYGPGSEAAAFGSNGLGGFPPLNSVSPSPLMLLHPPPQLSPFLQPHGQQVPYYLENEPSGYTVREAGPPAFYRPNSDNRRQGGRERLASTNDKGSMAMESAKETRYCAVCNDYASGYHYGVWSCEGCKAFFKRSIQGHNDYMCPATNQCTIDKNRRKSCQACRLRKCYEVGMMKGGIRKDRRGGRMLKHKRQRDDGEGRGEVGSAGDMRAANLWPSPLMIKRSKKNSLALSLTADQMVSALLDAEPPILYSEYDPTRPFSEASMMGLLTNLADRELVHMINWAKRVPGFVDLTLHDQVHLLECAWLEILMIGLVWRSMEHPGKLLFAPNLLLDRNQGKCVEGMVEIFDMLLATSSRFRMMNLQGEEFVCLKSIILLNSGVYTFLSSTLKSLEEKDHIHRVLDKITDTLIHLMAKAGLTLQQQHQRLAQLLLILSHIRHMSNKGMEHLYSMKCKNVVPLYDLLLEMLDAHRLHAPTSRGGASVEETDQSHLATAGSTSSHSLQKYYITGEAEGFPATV
Summary of the method: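 Fluorescence intensity from a beta-lactamase FRET substrate served as the read-out. Cells: HEK293 with stably integrated ER-alpha-UAS-bla reporter. Agonist 17beta-estradiol was co-added with compounds; incubation 18 hr at 37C, substrate 2 hr at room temperature.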

[4] = qHTS assay to identify small molecule antagonists of the estrogen receptor alpha (ER-alpha) signaling pathway - cell viability counter screen (AID 743074; calls by dose curve; further: nearly all actives have a fitted effect of over 45% in size)
[5] = biological target: Estrogen receptor (Homo sapiens) (UniProt P03372); assay: qHTS assay to identify small molecule agonists of the estrogen receptor alpha (ER-alpha) signaling pathway (AID 743075; calls by dose curve)
[6] = biological target: Estrogen receptor (Homo sapiens) (UniProt P03372); assay: qHTS assay to identify small molecule agonists of the estrogen receptor alpha (ER-alpha) signaling pathway using the BG1 cell line (AID 743079); further: nearly all actives have a fitted effect of over 20% in size; further: potency means the concentration at half of the fitted maximal effect
[7] = qHTS assay to identify small molecule antagonists of the estrogen receptor alpha (ER-alpha) signaling pathway using the BG1 cell line - cell viability counter screen (AID 743081);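 further: compound given together with 17beta-estradiol as the ER stimulus; series mostly up to about 70 µM; nearly all actives have a fitted effect of over 45% in size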
Aromatase (Homo sapiens) = Aromatase (Homo sapiens) (UniProt P11511); assay: qHTS assay to identify aromatase inhibitors (AID 743083); further: series mostly up to about 70 µM; nearly all actives have a fitted effect of over 55% in size
Aromatase (Homo sapiens), sequence (P11511 whole entry, looked up): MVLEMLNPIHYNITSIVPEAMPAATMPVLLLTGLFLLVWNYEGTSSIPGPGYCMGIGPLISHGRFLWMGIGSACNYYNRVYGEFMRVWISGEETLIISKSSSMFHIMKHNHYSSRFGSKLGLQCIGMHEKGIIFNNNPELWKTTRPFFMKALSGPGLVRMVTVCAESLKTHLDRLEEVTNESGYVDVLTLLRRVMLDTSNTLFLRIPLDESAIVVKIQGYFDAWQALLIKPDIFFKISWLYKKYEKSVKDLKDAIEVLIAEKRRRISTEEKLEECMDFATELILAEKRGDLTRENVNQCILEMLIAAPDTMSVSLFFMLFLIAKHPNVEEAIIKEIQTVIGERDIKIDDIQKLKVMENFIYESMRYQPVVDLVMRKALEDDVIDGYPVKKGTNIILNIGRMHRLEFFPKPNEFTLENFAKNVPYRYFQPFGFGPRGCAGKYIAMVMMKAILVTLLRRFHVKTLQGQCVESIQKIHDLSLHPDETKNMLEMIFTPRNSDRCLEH

[8] = qHTS assay to identify aromatase inhibitors - cell viability counter screen (AID 743084);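 further: cells stimulated with testosterone during compound exposure; nearly all actives have a fitted effect of over 55% in size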
[9] = biological target: Aryl hydrocarbon receptor (Homo sapiens) (UniProt P35869); assay: qHTS assay to identify small molecule that activate the aryl hydrocarbon receptor (AhR) signaling pathway (AID 743085); further: nearly all actives have a fitted effect of over 15% in size; further: potency means the concentration at half of the fitted maximal effect;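 on activation: HG2L7.5c1 human HepG2 liver cells with stably integrated DRE-driven firefly reporter; series mostly up to about 70 µM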
Aryl hydrocarbon receptor (Homo sapiens), sequence (P35869 whole entry, looked up): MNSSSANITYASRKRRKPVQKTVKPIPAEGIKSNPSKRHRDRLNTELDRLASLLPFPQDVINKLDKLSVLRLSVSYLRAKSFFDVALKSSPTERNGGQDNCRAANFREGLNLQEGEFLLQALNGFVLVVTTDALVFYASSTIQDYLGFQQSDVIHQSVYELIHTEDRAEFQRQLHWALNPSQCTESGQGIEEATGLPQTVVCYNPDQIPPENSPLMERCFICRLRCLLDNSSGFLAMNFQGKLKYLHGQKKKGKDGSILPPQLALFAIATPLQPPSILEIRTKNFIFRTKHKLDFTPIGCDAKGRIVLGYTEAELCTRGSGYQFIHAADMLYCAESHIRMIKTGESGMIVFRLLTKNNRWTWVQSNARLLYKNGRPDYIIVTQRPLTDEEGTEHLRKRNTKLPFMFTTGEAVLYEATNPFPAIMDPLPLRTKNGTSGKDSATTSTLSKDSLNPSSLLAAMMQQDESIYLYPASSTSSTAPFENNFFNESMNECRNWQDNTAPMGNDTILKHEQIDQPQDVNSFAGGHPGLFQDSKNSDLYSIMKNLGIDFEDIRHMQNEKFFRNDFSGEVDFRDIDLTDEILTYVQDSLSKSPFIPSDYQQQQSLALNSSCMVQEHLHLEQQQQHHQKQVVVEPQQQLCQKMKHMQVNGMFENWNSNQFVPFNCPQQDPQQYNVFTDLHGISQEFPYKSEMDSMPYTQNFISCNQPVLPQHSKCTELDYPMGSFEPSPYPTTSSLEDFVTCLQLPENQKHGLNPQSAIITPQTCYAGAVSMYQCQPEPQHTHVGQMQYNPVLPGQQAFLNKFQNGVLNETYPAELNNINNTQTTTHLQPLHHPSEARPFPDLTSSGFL
Summary of the method: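 24 h compound exposure, 37C, HepG2-derived HG2L7.5c1 cells with DRE-responsive luciferase. Readouts: fluorescence viability, then luminescence at room temperature after 30 min.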

[10] = qHTS assay to identify small molecule that activate the aryl hydrocarbon receptor (AhR) signaling pathway - cell viability counter screen (AID 743086);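 further: HepG2 liver cells carrying the AhR DRE luciferase reporter; series mostly up to about 70 µM; nearly all actives have a fitted effect of over 45% in size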
Summary of the method: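 Cytotoxicity counter screen: CellTiter-Fluor signal (30 min, 37 C) in 4000 HepG2 cells/well carrying the DRE-luciferase reporter, following 24 h compound exposure at 37 C.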

[11] = biological target: Peroxisome proliferator-activated receptor gamma (Homo sapiens) (UniProt P37231); assay: qHTS assay to identify small molecule agonists of the peroxisome proliferator-activated receptor gamma (PPARg) signaling pathway (AID 743094; active means well fitted activation curve with a large enough effect in the signal ratio in the repeat runs, not every such curve was filed as active; the % refers to the signal ratio)
Peroxisome proliferator-activated receptor gamma (Homo sapiens), sequence (P37231 whole entry, looked up): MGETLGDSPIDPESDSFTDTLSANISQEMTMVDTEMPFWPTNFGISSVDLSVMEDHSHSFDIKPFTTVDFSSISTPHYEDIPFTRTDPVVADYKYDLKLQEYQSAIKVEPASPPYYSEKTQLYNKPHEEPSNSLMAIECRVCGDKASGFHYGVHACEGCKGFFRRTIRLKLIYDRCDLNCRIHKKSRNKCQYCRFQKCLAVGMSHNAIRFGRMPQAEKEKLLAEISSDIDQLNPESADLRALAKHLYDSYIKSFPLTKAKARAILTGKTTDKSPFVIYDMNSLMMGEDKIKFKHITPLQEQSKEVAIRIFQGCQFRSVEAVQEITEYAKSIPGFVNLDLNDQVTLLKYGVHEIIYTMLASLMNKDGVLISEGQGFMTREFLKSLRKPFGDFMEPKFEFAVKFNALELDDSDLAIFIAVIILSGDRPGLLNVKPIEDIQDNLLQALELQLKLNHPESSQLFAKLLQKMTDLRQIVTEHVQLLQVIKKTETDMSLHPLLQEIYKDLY
Summary of the method: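 Agonist activity was taken from a beta-lactamase reporter (FRET substrate, 1 h at room temperature) in HEK293H cells carrying a PPARg UAS-bla construct. Compounds in DMSO were incubated 17 h at 37C after a 5 h cell pre-incubation.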

[12] = qHTS assay to identify small molecule antagonists of the peroxisome proliferator-activated receptor gamma (PPARg) signaling pathway - cell viability counter screen (AID 743194); further: nearly all actives have a fitted effect of over 55% in size
Summary of the method: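 Viability was measured as CellTiter-Glo luminescence in GeneBLAzer PPARg UAS-bla HEK293H cells. These cells had been exposed 17 h at 37 C to compounds together with rosiglitazone at 50 nM final, with the beta-lactamase readout taken in the same wells.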

[13] = qHTS assay for small molecule activators of the heat shock response signaling pathway - cell viability counter screen (AID 743209); further: nearly all actives have a fitted effect of over 50% in size
Summary of the method: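 Cytotoxicity counter screen run in the same wells as the heat-shock bla reporter assay: HeLa HSE-bla cells, 5 h compound exposure at 37 C, viability read by CellTiter-Glo luminescence.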

[14] = qHTS assay for small molecule activators of the heat shock response signaling pathway (AID 743210; active means well fitted activation curve with a large enough effect in the signal ratio in the repeat runs, with a control signal flat, not every such curve was filed as active; the % refers to the signal ratio;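 further: HeLa cells with beta-lactamase reporter driven by heat shock elements; series mostly up to about 63 µM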)
Summary of the method: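 Fluorescence from a cleaved B/G FRET substrate (2.5 h, room temp) reports HSE-driven beta-lactamase in HeLa cells treated 5 h at 37 C with DMSO-dissolved compounds.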

[15] = qHTS assay to identify small molecule agonists of the peroxisome proliferator-activated receptor delta (PPARd) signaling pathway - cell viability counter screen (AID 743211); further: nearly all actives have a fitted effect of over 55% in size
Summary of the method: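 Luminescent ATP viability assay (CellTiter-Glo, 30 min RT) in UAS-bla HEK293H cells carrying the PPAR delta reporter construct, 3000 cells/well, after a 17 h compound treatment at 37 C.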

[16] = qHTS assay to identify small molecule antagonists of the estrogen receptor alpha (ER-alpha) signaling pathway using the BG1 cell line (AID 743080; calls by dose curve;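 further: BG1 cells stimulated with 17beta-estradiol alongside compound; series mostly up to about 70 µM; nearly all actives have a fitted effect of over 25% in size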)
Summary of the method: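 Readout is ONE-Glo luminescence, taken 30 min at room temperature after reagent addition, preceded by a CellTiter-Fluor viability read; BG1-Luc-4E2 cells had received compound and 17beta-estradiol for 21.5 h at 37 C.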

[17] = qHTS assay for small molecule agonists of the antioxidant response element (ARE) signaling pathway - cell viability counter screen (AID 743203; calls by dose curve; further: nearly all actives have a fitted effect of over 55% in size)
Summary of the method: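 Viability counter screen: CellTiter-Glo luminescence, read after 30 min at room temperature, in ARE-bla HepG2 wells. Compound exposure lasted 16 h at 37C/5% CO2, following a 5 h pre-incubation of the cells after plating.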

[18] = biological target: Peroxisome proliferator-activated receptor gamma (Homo sapiens) (UniProt P37231); assay: qHTS assay to identify small molecule antagonists of the peroxisome proliferator-activated receptor gamma (PPARg) signaling pathway (AID 743191; calls by dose curve; further: series mostly up to about 63 µM; nearly all actives have a fitted effect of over 30% in size)
Summary of the method: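 Beta-lactamase reporter under UAS control in HEK293H PPARg-bla cells; compound treatment 17 h at 37C. Read-out: fluorescence intensity after 1 h room-temperature incubation with LiveBLAzer B/G FRET substrate.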

[19] = qHTS assay for small molecule agonists of the antioxidant response element (ARE) signaling pathway (AID 743202; active means well fitted activation curve with a large enough effect in the signal ratio in the repeat runs, not every such curve was filed as active; the % refers to the signal ratio)
Summary of the method: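 Beta-lactamase reporter activity, read as fluorescence intensity, reflects ARE/Nrf2 pathway induction in HepG2 cells after 16 h compound exposure at 37 C; substrate loading was 2 h at room temperature.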
On the % scale 0 is the no-effect control and ±100 the full control effect.

CCCCCCCCCCOc1cc2c(=O)c(C(=O)OCC)c[nH]c2cc1OCC
inactive: Potency [1] | outcome [2] | Potency [3] | Potency [4] | Potency [5] | Potency [6] | outcome [7] | outcome (Aromatase (Homo sapiens)) | Potency [8] | Potency [9] | Potency [10] | Potency [11] | activity change, negative = cytotoxicity [12] 22.1% [at 5.95 µM] | activity change, negative = cytotoxicity [13] 1.04% [at 5.95 µM] | activation [14] -0.938% [at 5.95 µM] | activity change, negative = cytotoxicity [15] 8.81% [at 5.95 µM]

CCCCCCCCCCCCCCC(=O)O
inactive: Potency [1] | outcome [2] | Potency [3] | Potency [4] | Potency [16] | outcome [7] | outcome (Aromatase (Homo sapiens)) | Potency [8] | Potency [9] | Potency [10] | Potency [11] | outcome [12] | outcome [17] | outcome [13] | outcome [14] | outcome [15]

CCOC(=O)COc1cc(-n2ncc(C(F)(F)F)c(C)c2=O)c(F)cc1Cl
inactive: Potency [1] | outcome [2] | Potency [4] | Potency [5] | Potency [6] | Potency [16] | outcome [7] | outcome (Aromatase (Homo sapiens)) | Potency [8] | Potency [9] | Potency [10] | Potency [11] | Potency [18] | outcome [12] | Potency [19] | outcome [17] | outcome [14] | outcome [15]

C=CCCCCCCCCC(=O)OCC
inactive: Potency [1] | outcome [2] | Potency [3] | Potency [5] | Potency [6] | Potency [16] | outcome [7] | outcome (Aromatase (Homo sapiens)) | Potency [8] | Potency [10] | Potency [11] | outcome [12] | outcome [17] | outcome [13] | outcome [14] | outcome [15]

CC1=NN(c2cc(S(=O)(=O)O)ccc2Cl)C(=O)C1N=Nc1ccccc1 (stereo not drawn)
inactive: Potency [1] | outcome [2] | Potency [3] | Potency [4] | Potency [5] | Potency [6] | outcome (Aromatase (Homo sapiens)) | Potency [11] | Potency [18] | outcome [12] | outcome [17] | outcome [13] | outcome [15]

C[N+]1(C)CCCC(OC(=O)C(O)(c2ccccc2)c2ccccc2)C1 (stereo not drawn)
inactive: Potency [1] | outcome [2] | Potency [3] | Potency [4] | Potency [5] | outcome [7] | outcome (Aromatase (Homo sapiens)) | Potency [8] | Potency [9] | Potency [10] | outcome [12] | outcome [17] | outcome [13] | outcome [14] | outcome [15]

CCOc1ccc2nc(S(N)(=O)=O)sc2c1
inactive: Potency [1] | outcome [2] | Potency [3] | Potency [4] | Potency [5] | outcome [7] | outcome (Aromatase (Homo sapiens)) | Potency [8] | Potency [10] | Potency [11] | outcome [12] | outcome [17] | outcome [13] | outcome [14] | outcome [15]

CCOC(=O)OC(C)OC1=C(C(=O)Nc2ccccn2)N(C)S(=O)(=O)c2ccccc21 (stereo not drawn)
inactive: Potency [1] | outcome [2] | Potency [3] | Potency [5] | Potency [16] | outcome [7] | outcome (Aromatase (Homo sapiens)) | Potency [8] | Potency [9] | Potency [10] | Potency [11] | Potency [18] | outcome [12] | Potency [19] | outcome [17] | outcome [14] | outcome [15]

CCCCN(CCC(=O)OCC)C(C)=O
inactive: Potency [1] | outcome [2] | Potency [4] | Potency [5] | Potency [6] | Potency [16] | outcome [7] | outcome (Aromatase (Homo sapiens)) | Potency [8] | Potency [9] | Potency [10] | Potency [11] | Potency [18] | outcome [12] | Potency [19] | outcome [17] | outcome [13] | outcome [14] | outcome [15]

CCOC(=O)c1cnc2c(cnn2CC)c1NN=C(C)C
inactive: Potency [1] | outcome [2] | Potency [4] | Potency [5] | Potency [6] | Potency [16] | outcome [7] | outcome (Aromatase (Homo sapiens)) | Potency [8] | Potency [10] | Potency [11] | Potency [18] | outcome [12] | Potency [19] | outcome [17] | outcome [13] | outcome [14] | outcome [15]
active: Potency [9] 29.8 µM

O=C(O)c1cc(C(=O)O)cc(C(=O)O)c1
inactive: Potency [1] | outcome [2] | Potency [4] | Potency [5] | Potency [6] | Potency [16] | outcome [7] | outcome (Aromatase (Homo sapiens)) | Potency [8] | Potency [9] | Potency [10] | Potency [11] | Potency [18] | outcome [12] | Potency [19] | outcome [17] | outcome [13] | outcome [14] | outcome [15]

CN1CCC(=C2c3ccccc3CCc3cccnc32)CC1
inactive: outcome [2] | Potency [3] | Potency [4] | Potency [5] | Potency [6] | outcome [7] | outcome (Aromatase (Homo sapiens)) | Potency [8] | Potency [10] | Potency [18] | outcome [12] | Potency [19] | outcome [17] | outcome [13] | outcome [14] | outcome [15]
active: Potency [1] 23.7 µM

CC(C)(C)C(=O)c1ccccc1
inactive: Potency [1] | outcome [2] | Potency [3] | Potency [4] | Potency [16] | outcome [7] | outcome (Aromatase (Homo sapiens)) | Potency [8] | Potency [9] | Potency [10] | Potency [19] | outcome [17] | outcome [13] | outcome [14] | outcome [15]
active: Potency [6] 61.1 µM

C=CC(C)(CCC=C(C)C)OC(=O)CC (stereo not drawn)
inactive: Potency [1] | outcome [2] | Potency [3] | Potency [4] | Potency [5] | Potency [6] | outcome [7] | outcome (Aromatase (Homo sapiens)) | Potency [8] | Potency [9] | Potency [10] | Potency [11] | outcome [12] | outcome [17] | outcome [13] | outcome [14] | outcome [15]
